Values without a mark were called inactive. Results filed as inconclusive are left out. Some of the results follow. Calls of active or inactive are those of the source. Unless noted, calls follow the shape of the dose curve; as a rule, active = well fitted curve in the direction sought with a large enough effect; inconclusive = small, poorly fitted or top-dose-only effect, or another doubt; inactive = no such curve, though single readings can be large; an effect the other way counts as inactive or inconclusive.

Assay [1] in a line: AP1 Signaling Pathway (AID 357; active = well fitted curve in either direction with a large enough effect, not every such curve was filed as active; also: % is scaled to controls: 0 for no effect and ±100 for the full control effect). Particulars: ME-180 (cervical carcinoma) AP-1-bla reporter, EGF-induced, beta-lactamase ratio, 5 h; at 7.69 µM (top of the series) unless noted. In short, it runs like this:
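AP-1-bla ME-180 cells with beta-lactamase reporter under AP-1 response element, stimulated with EC50 EGF; compounds titrated, 5 hours at 37 degrees Celsius. CCF4 read at 460/530 nm ratio; positive and negative modulators judged by AC50.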

Assay [2] in a line: NFAT Signaling Pathway (AID 444; active = well fitted curve in either direction with a large enough effect, not every such curve was filed as active;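 also: carbachol stimulus at about its EC50 of 1 µM final; % is scaled to controls: 0 for no effect and ±100 for the full control effect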). Particulars: Jurkat NFAT-bla M1, carbachol, beta-lactamase ratio, 5 h; at 7.69 µM (top of the series) unless noted. In short, it runs like this: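 Jurkat cells with NFAT-driven β-lactamase reporter and co-expressed M1 receptor, stimulated with carbachol (final 1 uM, ~EC50), compound titration, 5 h at 37 °C. CCF4 loaded 1 h at RT; 460/530 nm ratio gave %activity and AC50.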

Assay [3] can be described thus: Stat Signaling Pathway (AID 446; active = well fitted curve in either direction with a large enough effect, not every such curve was filed as active;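 also: ME-180 cervical cancer cells given 40 pM IL-6 alongside compound; SIE-controlled beta-lactamase reporter measured as 460/530 nm FRET emission ratio; % is scaled to controls: 0 for no effect and ±100 for the full control effect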). In short, it runs like this: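 IL-6/STAT signaling read in ME-180 cells via an SIE beta-lactamase reporter. Stimulus was 40 pM IL-6 (its AC50) for 5 hrs, so both activation and inhibition register.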
In assay [4] the target is Glucocorticoid receptor (Homo sapiens) (UniProt P04150). As to the kind of experiment: GR-GFP Redistribution (AID 450;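 active = compounds whose dose series gives a full or clear partial fitted curve of increased nuclear translocation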; also: potency is read from the fitted curve at half-maximal effect). Particulars: U2OS GR-GFP nuclear translocation, laser cytometry, 2 h.
Assay [5] addresses Rap guanine nucleotide exchange factor 3 (Homo sapiens) (UniProt O95398). As to the kind of experiment: Confirmatory qHTS for agonist of cAMP-regulated guanine nucleotide exchange factor 3 (EPAC1) (AID 1645881).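 Also: EPAC1 catalysed release of BODIPY-GDP from Rap1B seen as fluorescence loss; 100% = effect of cAMP agonist control; nearly all actives have a fitted effect of over 75% in size.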
The target of assay [6] is Rap guanine nucleotide exchange factor 4 (Homo sapiens) (UniProt Q8WZA2). The experiment in a line: Confirmatory qHTS for agonist of cAMP-regulated guanine nucleotide exchange factor 4 (EPAC2) (AID 1645884). Also: % is scaled to controls: 0 for no effect and ±100 for the full control effect; nearly all actives have a fitted effect of over 65% in size. For orientation: Quantitative high-throughput screening tests each substance at several concentrations.
The target is the same in assay [7]. The experiment in a line: Confirmatory qHTS for antagonist of cAMP-regulated guanine nucleotide exchange factor 4 (EPAC2) (AID 1645885). Also: % is scaled to controls: 0 for no effect and ±100 for the full control effect; nearly all actives have a fitted effect of over 25% in size.
Assay [8] deals with Rap guanine nucleotide exchange factor 3 (Homo sapiens) (UniProt O95398). The experiment in a line: Counterscreen qHTS for antagonist of cAMP-regulated guanine nucleotide exchange factor 3 (EPAC1) (AID 1645888).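 Also: fluorescence loss as bound BODIPY-GDP is released from Rap1B; % of control where 0% means no effect.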 In short, it runs like this: (§1)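 Rap1B–BODIPY-GDP (250 nM) with 50 uM GDP; compounds pin-transferred to 9.74 nM–152 uM final (activator) or from 7.32 nM upwards (inhibitor). Fluorescence Ex/Em 480/540 nm read at 5 and 30 min, then after adding cAMP or buffer, at room temperature.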

Assay [9] has the same target. The experiment in a line: Counterscreen qHTS for agonist of cAMP-regulated guanine nucleotide exchange factor 3 (EPAC1) (AID 1645889). Also: % of control where 0% means no effect; nearly all actives have a fitted effect of over 40% in size. In short, it runs like this:
as §1
For orientation: Counterscreens check selectivity or assay interference.

A short description of assay [10]: qHTS for Inhibitors of the vitamin D receptor (VDR): Hit Validation using a Texas Red Assay (AID 602201). Also: potency is read from the fitted curve at half-maximal effect. In short, it runs like this:
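Fluorescence polarization with 1.5 uM VDR-LBD, LG19078 and 7 nM Texas Red (final). After 2 hours at ambient temperature, read at Ex 595 nm/Em 615 nm.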

For assay [11], the target named is ATPase family AAA domain-containing protein 5 (Homo sapiens) (UniProt Q96QE3). The experiment in a line: qHTS screen for small molecules that inhibit ELG1-dependent DNA repair in human embryonic kidney (HEK293T) cells expressing luciferase-tagged ELG1: Hit Confirmation using MMS Stimulated ELG1 (AID 624249).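 Also: cells co-treated with MMS at 10 µM final alongside compound; luminescence of ELG1-luciferase fusion read with Amplight reagent; % is scaled to controls: 0 for no effect and ±100 for the full control effect; nearly all actives have a fitted effect of over 60% in size.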 In short, it runs like this: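 ELG1-luciferase HEK293T cells were plated at 2,000 cells/well, and about 5 h later test compounds were pin-transferred alongside MMS (final 10 µM). After 16 h, luciferase activity was read with Amplight reagent; hits suppress the signal.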

The nature of assay [12]: qHTS screen for small molecules that inhibit ELG1-dependent DNA repair: Hit Confirmation with MMS Viability (AID 624251). Also: % is scaled to controls: 0 for no effect and ±100 for the full control effect; nearly all actives have a fitted effect of over 60% in size. In short, it runs like this:
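Viability read-out: CellTiter-Glo, 16 h after compound addition. Cell line ELG1-luc HEK293T; DNA-damaging co-treatment MMS, 10 µM final.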

In assay [13] the target is Tumor susceptibility gene 101 protein (Homo sapiens) (UniProt Q99816). As to the kind of experiment: qHTS Assay for Iinhibitors of HIV-1 Budding by Blocking the Interaction of PTAP/TSG101: Hit Validation (AID 651600). Also: nearly all actives have a fitted effect of over 70% in size. Also: potency is read from the fitted curve at half-maximal effect. As to activity change, negative = inhibition: % is scaled to controls: 0 for no effect and ±100 for the full control effect. In short, it runs like this: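 Fluorescence polarization binding assay: Tsg101 binding domain (10 uM final) pre-dispensed with compounds, then FITC-labeled PTAP-motif peptide (50 nM final) added; 20 min at r.t. in HEPES pH 7.5 buffer with NaCl, Tween 20, EDTA, TCEP.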

In assay [14] the target is Lethal(3)malignant brain tumor-like protein 1 (Homo sapiens) (UniProt Q9Y468). The experiment in a line: qHTS Assay for the Inhibitors of L3MBTL1: Hit Validation (AID 540279). Also: potency is read from the fitted curve at half-maximal effect; nearly all actives have a fitted effect of over 70% in size. Particulars: L3MBTL1 methyl-lysine binding inhibition, biochemical qHTS. In short, it runs like this:
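L3MBTL1 (50 nM final) preformed 30 min with biotinylated H3(1-15)K9me1 peptide (75 nM), then compound 30 min at room temperature. Streptavidin donor and nickel chelate acceptor AlphaScreen beads (10 ug/mL each final) added for 30 min before read.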

Assay [15] addresses DNA polymerase iota (Homo sapiens) (UniProt Q9UNA4). The experiment in a line: qHTS for Inhibitors of Polymerase Iota: Confirmatory Assay for Cherry-picked Compounds (AID 720496). Also: potency is read from the fitted curve at half-maximal effect. Particulars: Pol iota primer extension, TAMRA/BHQ fluorescence. In short, it runs like this:
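Read-out is TAMRA fluorescence (525 nm excitation, 598 nm emission) at 0 and 10 min. It reflects strand displacement from a BHQ-2-quenched template by 10 nM Pol iota, with 50 nM final substrate after 15 min compound preincubation.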

In assay [16] the target is DNA polymerase kappa (Homo sapiens) (UniProt Q9UBT6). The experiment in a line: qHTS for Inhibitors of Polymerase Kappa: Confirmatory Assay for Cherry-picked Compounds (AID 720501). Also: potency is read from the fitted curve at half-maximal effect. Particulars: purified Pol-kappa, fluorescent strand-displacement substrate. In short, it runs like this:
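10 nM human Pol-kappa was preincubated with compound 15 min at room temperature, then 50 nM (final) primer/template substrate with TAMRA-labeled reporter strand and BHQ-2-labeled template added. Fluorescence (Ex 525, Em 598 nm) read at 0 and 10 min.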

The target of assay [17] is DNA polymerase eta (Homo sapiens) (UniProt Q9Y253). The experiment in a line: qHTS for Inhibitors of Polymerase Eta: Confirmatory Assay for Cherry-picked Compounds (AID 720502). Also: potency is read from the fitted curve at half-maximal effect. Particulars: Pol eta primer extension, TAMRA/BHQ fluorescence, 10 min. In short, it runs like this:
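Human Pol eta at 10 nM was preincubated with compound for 15 min at room temperature. Reaction was started with TAMRA/BHQ-2-labelled primer-template substrate (50 nM final), with fluorescence read at 0 and 10 min (ex 525, em 598 nm).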

Tumor susceptibility gene 101 protein (Homo sapiens), sequence (Q99816 whole entry, looked up, the tested form may be a part): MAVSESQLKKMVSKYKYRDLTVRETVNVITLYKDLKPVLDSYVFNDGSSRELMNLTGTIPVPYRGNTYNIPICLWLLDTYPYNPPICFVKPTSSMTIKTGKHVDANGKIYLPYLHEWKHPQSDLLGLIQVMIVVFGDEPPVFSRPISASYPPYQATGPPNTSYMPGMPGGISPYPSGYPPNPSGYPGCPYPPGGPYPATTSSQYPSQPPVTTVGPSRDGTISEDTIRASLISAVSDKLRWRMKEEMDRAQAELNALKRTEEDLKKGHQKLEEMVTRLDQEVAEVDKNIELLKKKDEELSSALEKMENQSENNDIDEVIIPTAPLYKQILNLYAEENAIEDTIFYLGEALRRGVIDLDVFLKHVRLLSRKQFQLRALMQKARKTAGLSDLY
Rap guanine nucleotide exchange factor 3 (Homo sapiens), sequence (O95398 whole entry, looked up): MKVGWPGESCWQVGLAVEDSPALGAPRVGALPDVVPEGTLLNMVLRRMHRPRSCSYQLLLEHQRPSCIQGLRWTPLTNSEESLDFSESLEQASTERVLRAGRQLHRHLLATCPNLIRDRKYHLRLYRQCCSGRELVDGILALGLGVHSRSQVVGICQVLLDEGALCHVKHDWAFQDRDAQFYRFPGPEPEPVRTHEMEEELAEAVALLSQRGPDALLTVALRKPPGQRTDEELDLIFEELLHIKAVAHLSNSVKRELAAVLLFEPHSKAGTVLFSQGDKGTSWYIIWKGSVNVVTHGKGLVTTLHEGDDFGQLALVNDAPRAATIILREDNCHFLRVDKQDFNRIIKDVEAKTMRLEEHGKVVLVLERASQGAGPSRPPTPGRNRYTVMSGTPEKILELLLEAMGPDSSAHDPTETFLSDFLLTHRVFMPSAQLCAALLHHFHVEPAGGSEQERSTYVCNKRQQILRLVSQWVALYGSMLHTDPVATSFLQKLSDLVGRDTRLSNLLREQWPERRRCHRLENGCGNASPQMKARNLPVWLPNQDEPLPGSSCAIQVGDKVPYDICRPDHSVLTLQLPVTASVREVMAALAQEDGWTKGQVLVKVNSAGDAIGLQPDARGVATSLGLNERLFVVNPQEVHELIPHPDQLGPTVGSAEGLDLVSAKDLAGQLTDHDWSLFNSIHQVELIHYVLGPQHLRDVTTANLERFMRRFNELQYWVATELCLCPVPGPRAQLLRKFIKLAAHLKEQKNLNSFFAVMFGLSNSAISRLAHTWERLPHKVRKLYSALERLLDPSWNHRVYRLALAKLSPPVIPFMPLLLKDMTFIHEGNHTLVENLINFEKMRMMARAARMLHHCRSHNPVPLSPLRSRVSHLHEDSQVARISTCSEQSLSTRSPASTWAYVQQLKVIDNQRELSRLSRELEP
Rap guanine nucleotide exchange factor 4 (Homo sapiens), sequence (Q8WZA2 whole entry, looked up): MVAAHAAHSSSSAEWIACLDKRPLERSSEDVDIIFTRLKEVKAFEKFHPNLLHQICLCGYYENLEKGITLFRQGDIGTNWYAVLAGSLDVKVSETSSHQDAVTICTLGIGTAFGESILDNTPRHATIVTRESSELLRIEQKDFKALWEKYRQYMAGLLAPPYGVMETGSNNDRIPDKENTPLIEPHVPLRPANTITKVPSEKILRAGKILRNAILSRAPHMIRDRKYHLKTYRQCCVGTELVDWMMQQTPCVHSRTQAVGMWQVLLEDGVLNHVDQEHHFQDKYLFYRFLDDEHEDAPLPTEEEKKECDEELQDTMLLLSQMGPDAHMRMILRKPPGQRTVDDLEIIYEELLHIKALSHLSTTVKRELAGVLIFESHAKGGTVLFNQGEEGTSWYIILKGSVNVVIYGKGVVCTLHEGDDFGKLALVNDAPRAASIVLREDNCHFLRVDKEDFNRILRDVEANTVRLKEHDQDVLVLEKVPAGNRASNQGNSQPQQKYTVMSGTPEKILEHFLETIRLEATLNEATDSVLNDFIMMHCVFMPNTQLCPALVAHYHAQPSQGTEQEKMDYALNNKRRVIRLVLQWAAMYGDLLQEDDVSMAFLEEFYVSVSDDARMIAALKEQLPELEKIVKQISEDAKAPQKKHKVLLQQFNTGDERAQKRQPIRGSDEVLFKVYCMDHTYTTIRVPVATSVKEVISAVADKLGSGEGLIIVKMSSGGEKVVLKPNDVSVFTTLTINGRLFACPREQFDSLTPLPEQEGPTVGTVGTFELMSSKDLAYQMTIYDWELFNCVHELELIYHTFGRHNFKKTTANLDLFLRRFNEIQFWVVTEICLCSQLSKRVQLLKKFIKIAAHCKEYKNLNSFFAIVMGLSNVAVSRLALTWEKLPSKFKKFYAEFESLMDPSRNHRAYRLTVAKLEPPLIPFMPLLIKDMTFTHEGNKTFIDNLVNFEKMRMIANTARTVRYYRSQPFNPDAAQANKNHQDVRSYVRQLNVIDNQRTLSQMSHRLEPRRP
Lethal(3)malignant brain tumor-like protein 1 (Homo sapiens), sequence (Q9Y468 whole entry, looked up): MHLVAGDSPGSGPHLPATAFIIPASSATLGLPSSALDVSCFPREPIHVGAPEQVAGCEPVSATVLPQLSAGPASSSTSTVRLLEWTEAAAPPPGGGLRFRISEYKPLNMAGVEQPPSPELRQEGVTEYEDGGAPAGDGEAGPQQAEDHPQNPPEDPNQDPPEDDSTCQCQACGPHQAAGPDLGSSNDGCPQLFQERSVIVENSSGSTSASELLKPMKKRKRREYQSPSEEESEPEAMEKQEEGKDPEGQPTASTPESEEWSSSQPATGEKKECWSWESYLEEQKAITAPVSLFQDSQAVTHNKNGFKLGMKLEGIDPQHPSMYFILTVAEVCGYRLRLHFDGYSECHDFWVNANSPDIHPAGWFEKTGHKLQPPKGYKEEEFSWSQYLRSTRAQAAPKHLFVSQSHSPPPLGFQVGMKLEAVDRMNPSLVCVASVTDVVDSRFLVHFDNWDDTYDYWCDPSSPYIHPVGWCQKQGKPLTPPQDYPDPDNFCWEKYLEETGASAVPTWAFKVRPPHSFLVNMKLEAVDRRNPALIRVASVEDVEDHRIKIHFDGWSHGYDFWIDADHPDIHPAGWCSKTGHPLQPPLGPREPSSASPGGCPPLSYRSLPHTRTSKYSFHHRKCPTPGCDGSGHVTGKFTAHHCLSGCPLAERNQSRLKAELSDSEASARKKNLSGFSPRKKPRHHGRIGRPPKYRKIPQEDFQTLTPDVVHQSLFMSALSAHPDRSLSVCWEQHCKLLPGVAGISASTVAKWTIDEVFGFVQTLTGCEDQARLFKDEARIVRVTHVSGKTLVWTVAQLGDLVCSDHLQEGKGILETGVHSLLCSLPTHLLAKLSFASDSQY
DNA polymerase kappa (Homo sapiens), sequence (Q9UBT6 whole entry, looked up): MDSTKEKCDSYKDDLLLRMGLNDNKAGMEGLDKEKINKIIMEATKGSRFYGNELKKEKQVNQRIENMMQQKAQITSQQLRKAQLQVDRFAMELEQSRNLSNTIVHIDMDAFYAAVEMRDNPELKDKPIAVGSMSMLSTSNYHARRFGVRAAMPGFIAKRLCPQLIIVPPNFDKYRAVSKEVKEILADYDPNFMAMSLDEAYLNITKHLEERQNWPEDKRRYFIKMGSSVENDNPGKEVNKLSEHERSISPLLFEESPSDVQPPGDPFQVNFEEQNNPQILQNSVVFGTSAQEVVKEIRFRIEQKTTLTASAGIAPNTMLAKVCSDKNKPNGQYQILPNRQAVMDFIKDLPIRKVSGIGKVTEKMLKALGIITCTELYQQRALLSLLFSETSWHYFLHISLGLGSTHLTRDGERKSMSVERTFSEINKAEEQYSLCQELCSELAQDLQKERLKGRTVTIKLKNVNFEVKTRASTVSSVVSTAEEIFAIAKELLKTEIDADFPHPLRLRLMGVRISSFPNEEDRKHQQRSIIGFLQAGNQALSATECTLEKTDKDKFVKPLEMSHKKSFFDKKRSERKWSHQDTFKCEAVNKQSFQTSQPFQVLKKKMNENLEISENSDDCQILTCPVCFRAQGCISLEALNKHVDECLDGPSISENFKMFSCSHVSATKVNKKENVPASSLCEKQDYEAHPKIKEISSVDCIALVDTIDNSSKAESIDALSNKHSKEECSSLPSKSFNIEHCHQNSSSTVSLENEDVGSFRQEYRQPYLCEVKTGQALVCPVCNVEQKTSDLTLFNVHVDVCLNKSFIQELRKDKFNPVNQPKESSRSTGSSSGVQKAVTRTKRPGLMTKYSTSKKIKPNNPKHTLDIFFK
DNA polymerase eta (Homo sapiens), sequence (Q9Y253 whole entry, looked up): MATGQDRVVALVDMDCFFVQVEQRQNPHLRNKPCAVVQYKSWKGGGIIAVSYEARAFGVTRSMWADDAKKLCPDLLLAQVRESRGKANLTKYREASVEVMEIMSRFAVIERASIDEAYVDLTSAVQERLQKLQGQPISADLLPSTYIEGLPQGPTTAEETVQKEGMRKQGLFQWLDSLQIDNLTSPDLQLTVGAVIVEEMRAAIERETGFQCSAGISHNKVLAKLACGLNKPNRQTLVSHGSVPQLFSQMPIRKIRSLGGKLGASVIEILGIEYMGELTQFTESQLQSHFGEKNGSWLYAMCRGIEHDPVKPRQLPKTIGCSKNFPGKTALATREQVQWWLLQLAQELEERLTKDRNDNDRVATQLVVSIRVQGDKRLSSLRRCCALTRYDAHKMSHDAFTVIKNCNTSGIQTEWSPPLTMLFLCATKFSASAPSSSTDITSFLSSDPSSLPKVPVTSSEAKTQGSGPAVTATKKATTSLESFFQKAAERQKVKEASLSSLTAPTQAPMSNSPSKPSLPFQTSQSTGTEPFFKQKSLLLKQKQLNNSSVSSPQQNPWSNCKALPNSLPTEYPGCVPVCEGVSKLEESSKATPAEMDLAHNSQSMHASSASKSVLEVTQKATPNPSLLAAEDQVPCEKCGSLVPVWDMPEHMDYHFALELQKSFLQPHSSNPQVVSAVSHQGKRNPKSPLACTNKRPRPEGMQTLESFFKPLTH

On to `CCOC(=O)C1CCCN(c2nc3ccccc3nc2C(C#N)C(=O)OC(C)C)C1` (configuration not stated), for which the activity change, negative = inhibition in [1] was -3.2% [at 17.2 µM]; in [2] it was -22.1% [at 17.2 µM]; in assay [8], 0.815% [at 30.8 µM]. The call in assay [3] was inactive. Moreover, the Potency in assay [4] was greater than 20.6 µM. Further, the Potency result in [5] and in assay [7] was “inactive” throughout. Also, the activation was 6.19% [at 17.1 µM, percent relative to cAMP agonist control] in [6] and 36.1% [at 30.8 µM] in assay [9].
`CC1=NN(c2cccc(C(=O)O)c2)C(=O)/C1=C\C=C/c1ccccc1`: the Potency in [10] was 5.62 µM (active). For the same molecule, the Potency entry in [5], in assay [6], in assay [7] and in assay [8] was “inactive” in each case.
For `O=C(NNc1cc(Br)c(O)c(Br)c1)c1ccccc1`, the Potency in [10] is 25.1 µM (active). Besides, the Potency result in [5] and in assay [7] was “inactive” each time. Moreover, the activation in assay [6] is -6.77% [at 17.1 µM, percent relative to cAMP agonist control]; in assay [9], 11.6% [at 30.8 µM]. Besides, the activity change, negative = inhibition in [8] is -6.86% [at 30.8 µM].
In the case of `CC(C)(C)c1ccc(Cn2nnc3c(=O)[nH]c(C4CCN(C(=O)Cc5cccs5)CC4)nc32)cc1`, the Potency result in [5], in [6], in [7], in assay [8] and in assay [9] was “inactive” each time.
Regarding `COc1cc(N)c(Cl)cc1C(=O)OCC(=O)c1ccc2c(c1)NC(=O)CO2`, the Potency result in assay [11], in [5], in assay [6], in assay [7], in assay [8] and in assay [9] was “inactive” each time. The call in assay [12] was inactive.
Turning to `Cc1c2ccccc2nc2c(F)c(NC(C)C)c(F)c(F)c12`, the Potency entry in assay [13], in assay [5], in assay [6], in assay [7] and in [8] was “inactive” each time.
As for `Cc1ccc(N=C2NC(=O)/C(=C/C=C/c3ccco3)S2)cc1C`, the Potency in [14] is 21.2 µM (active); in assay [15], 47.4 µM (active); in assay [16], 47.4 µM (active); in assay [17], 53.6 µM (active). The Potency result in [5] and in [7] was “inactive” each time. Further, the activation in assay [6] was -4% [at 17.1 µM, percent relative to cAMP agonist control]; in assay [9], 25.8% [at 30.8 µM]. In addition, the activity change, negative = inhibition in assay [8] is 5.98% [at 30.8 µM].
Take `COC(=O)c1cc2c(N)c(C(=O)c3ccc(Cl)cc3)sc2nc1C(OC)OC`: the Potency result in assay [13], in [5] and in assay [7] was “inactive” in each case. Further, the activation in [6] was 5.58% [at 17.1 µM, percent relative to cAMP agonist control]; in assay [9], 42.3% [at 30.8 µM]. Further, the activity change, negative = inhibition in assay [8] is -4.3% [at 30.8 µM].
For the molecule `COc1ccc(OC)c2c1C(=O)c1ccccc1C2=O`, the Potency in assay [13] was 14.6 µM (active). Moreover, the Potency entry in [5], in assay [6], in assay [7] and in assay [8] was “inactive” each time.

(Values after PubChem BioAssay (NCATS).)
